# Unmarked numbers belong to inactive results. Inconclusive results are not listed. Entries that show only a call come without a potency. The source made the active and inactive calls. Unless noted, calls follow the shape of the full dose curve.
# Columns and labels:
# [1] = Nuclear factor erythroid 2-related factor 2/antioxidant responsive element (Nrf2/ARE) small molecule agonists: qHTS cell viability counter screen in human keratinocytes (AID 1919968; active = well fitted curve in the direction sought with a large enough effect in the repeat runs; an effect the other way counts as inactive or inconclusive; also: nearly all actives have a fitted effect of over 55% in size; also: potency is read from the fitted curve at half-maximal effect)
# Summary of the method: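 KeratinoSens cells (HaCaT keratinocytes stably carrying an ARE-luciferase reporter) were seeded at 1,500 cells/well and rested 5 h at 37 C/5% CO2. They were then exposed to compounds in DMSO for 23 h. Viability was read by CellTiter-Fluor fluorescence after 1 h.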
# [2] = Nuclear factor erythroid 2-related factor 2/antioxidant responsive element (Nrf2/ARE) small molecule agonists: luciferase reporter gene qHTS assay in human keratinocytes (AID 1919969); also: nearly all actives have a fitted effect of over 35% in size; also: potency is read from the fitted curve at half-maximal effect
# [3] = target: Gonadotropin-releasing hormone receptor (Homo sapiens) (UniProt P30968); experiment: Human gonadotropin-releasing hormone receptor (GnRHR) small molecule agonists, calcium flux assay in GnRHR-HEK293 cells (AID 1920063); also: nearly all actives have a fitted effect of over 35% in size
# Gonadotropin-releasing hormone receptor (Homo sapiens), sequence (P30968 whole entry, looked up): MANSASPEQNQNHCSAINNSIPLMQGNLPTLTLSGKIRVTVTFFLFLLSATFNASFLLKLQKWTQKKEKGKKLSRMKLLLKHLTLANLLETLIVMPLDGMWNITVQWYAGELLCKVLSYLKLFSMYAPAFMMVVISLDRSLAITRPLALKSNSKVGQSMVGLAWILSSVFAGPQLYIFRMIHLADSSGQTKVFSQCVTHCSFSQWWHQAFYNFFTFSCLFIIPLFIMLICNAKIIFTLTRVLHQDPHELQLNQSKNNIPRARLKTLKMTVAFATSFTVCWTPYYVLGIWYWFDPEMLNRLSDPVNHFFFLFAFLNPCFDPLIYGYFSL
# Summary of the method: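 HEK293 cells stably expressing human GnRHR were plated 18 h at 37 °C, loaded with calcium dye 1 h at 37 °C, then given compound in agonist mode; fluorescence (Ex/Em 480/540) read kinetically for 3 min at 1 s intervals.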
# [4] = target: KiSS-1 receptor (Homo sapiens) (UniProt Q969F8); experiment: Human kisspeptin (KISS1R) small molecule agonists, calcium flux assay in KISS1R-HEK293 cells (AID 1920064; active = well fitted curve in the direction sought with a large enough effect in the repeat runs; an effect the other way counts as inactive or inconclusive)
# KiSS-1 receptor (Homo sapiens), sequence (Q969F8 whole entry, looked up): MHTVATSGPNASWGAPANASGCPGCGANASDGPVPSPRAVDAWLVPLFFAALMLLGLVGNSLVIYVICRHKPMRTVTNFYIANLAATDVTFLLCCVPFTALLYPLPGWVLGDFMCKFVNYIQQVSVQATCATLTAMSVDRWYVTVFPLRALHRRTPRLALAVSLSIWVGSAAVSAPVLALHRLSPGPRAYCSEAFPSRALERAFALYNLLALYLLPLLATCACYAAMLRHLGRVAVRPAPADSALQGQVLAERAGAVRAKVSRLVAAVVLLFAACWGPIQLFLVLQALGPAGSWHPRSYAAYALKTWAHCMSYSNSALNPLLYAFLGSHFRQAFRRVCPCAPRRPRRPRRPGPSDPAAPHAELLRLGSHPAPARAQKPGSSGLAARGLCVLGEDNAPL
# Summary of the method: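 HEK293 cells stably expressing human KISS1R were plated 18 h at 37 °C, loaded with calcium dye for 1 h at 37 °C, then given compound by pin tool. Fluorescence (Ex/Em 480/540) was read kinetically for 3 min.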
# [5] = G protein-coupled receptor (GPCR) small molecule agonists, calcium flux assay: HEK293 wild type cell line counter screen (AID 1920065)
# Summary of the method: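 Cells were plated and cultured 18 h at 37 C/5% CO2, then loaded with calcium dye for 1 h at 37 C. Compounds in DMSO were pin-transferred in agonist mode, and fluorescence (Ex/Em 480/540) was read kinetically for 3 min at 1 s intervals.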
# [6] = p53 small molecule agonists, cell-based qHTS assay with human liver microsomes (AID 1963577);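 also: p53 response element beta-lactamase reporter cells with liver microsomes plus NADPH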
# Summary of the method: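 p53RE-bla cells; 5 h settle, 37 C/5% CO2; cpd + HLM 0.5 mg/mL + NADPH 0.5 mg/mL (final); 16 h 37 C; LiveBLAzer 2 h RT dark; fluorescence readout.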
# [7] = p53 small molecule agonists, cell-based qHTS assay with rat liver microsomes (AID 1963578)
# Summary of the method: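 Rat liver microsome activation: microsomes 0.5 mg/mL, NADPH 0.5 mg/mL final; p53RE-bla cells, 16 h 37 C; LiveBLAzer readout, 2 h RT dark.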
# [8] = p53 small molecule agonists, cell-based qHTS assay with human liver microsomes: qHTS cell viability counter screen (AID 1963579); also: nearly all actives have a fitted effect of over 45% in size
# Summary of the method: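 Luminescent CellTiter-Glo read-out, 30 min at room temperature, gauged cytotoxicity in p53RE-bla cells exposed 16 h at 37 C to DMSO-dissolved compounds with metabolic activation by human liver microsomes and NADPH, each 0.5 mg/mL final.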
# [9] = p53 small molecule agonists, cell-based qHTS assay with rat liver microsomes: qHTS cell viability counter screen (AID 1963580); also: nearly all actives have a fitted effect of over 45% in size
# Summary of the method: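 p53RE-bla HCT-116 cells (4,000/well) rested 5 h at 37 C, then given Tox21 compounds in DMSO with rat liver microsomes (0.5 mg/mL final) plus NADPH (0.5 mg/mL final) for 16 h at 37 C. Viability read by CellTiter-Glo luminescence after 30 min at room temperature.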
# [10] = p53 small molecule agonists, cell-based qHTS assay: qHTS cell viability counter screen (AID 1963581); also: nearly all actives have a fitted effect of over 45% in size
# Summary of the method: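 p53RE-bla HCT-116 cells were exposed to compounds for 16 h at 37 C; after the beta-lactamase FRET read in the same wells, CellTiter-Glo was added and luminescence (intracellular ATP) read after 30 min at room temperature.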
# [11] = p53 small molecule agonists, cell-based qHTS assay (AID 1963582; active = well fitted activation curve with a large enough effect in the signal ratio in the repeat runs, not every such curve was filed as active; the % refers to the signal ratio)
# Summary of the method: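 p53RE-bla beta-lactamase reporter cells rested 5 h at 37 C/5% CO2, then received compounds in DMSO by pin transfer and were incubated 16 h at 37 C. LiveBLAzer B/G FRET substrate was loaded for 2 h at room temperature before fluorescence reading.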
# [12] = target: 5-hydroxytryptamine receptor 2A (Homo sapiens) (UniProt P28223); experiment: 5-hydroxytryptamine receptor 2A (HTR2A) small molecule antagonists, cell-based qHTS assay (AID 1963586); also: nearly all actives have a fitted effect of over 45% in size
# 5-hydroxytryptamine receptor 2A (Homo sapiens), sequence (P28223 whole entry, looked up): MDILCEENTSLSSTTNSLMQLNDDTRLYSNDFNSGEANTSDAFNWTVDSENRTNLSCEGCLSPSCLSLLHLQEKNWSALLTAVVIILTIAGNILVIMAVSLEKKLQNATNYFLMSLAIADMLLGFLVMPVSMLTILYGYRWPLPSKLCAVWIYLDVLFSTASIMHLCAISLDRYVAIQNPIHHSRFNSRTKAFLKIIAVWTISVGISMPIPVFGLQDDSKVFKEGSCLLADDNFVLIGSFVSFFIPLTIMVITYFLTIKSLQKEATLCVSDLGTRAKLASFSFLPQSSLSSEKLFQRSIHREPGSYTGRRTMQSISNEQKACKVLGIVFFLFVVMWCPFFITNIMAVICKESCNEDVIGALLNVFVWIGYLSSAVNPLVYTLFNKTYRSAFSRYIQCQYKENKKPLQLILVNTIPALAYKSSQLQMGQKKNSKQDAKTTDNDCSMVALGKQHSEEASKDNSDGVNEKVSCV
# Summary of the method: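 Antagonist-mode intracellular calcium assay: DOI (4 nM) added after 5 min compound pre-incubation at room temperature to dye-loaded HTR2A-CHO cells. Fluorescence followed for 3 min, sampled every second.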
# [13] = target: Muscarinic acetylcholine receptor M1 (Homo sapiens) (UniProt P11229); experiment: Cholinergic receptor muscarinic 1 (CHRM1) small molecule antagonists, cell-based qHTS assay (AID 1963588); also: nearly all actives have a fitted effect of over 40% in size
# Muscarinic acetylcholine receptor M1 (Homo sapiens), sequence (P11229 whole entry, looked up): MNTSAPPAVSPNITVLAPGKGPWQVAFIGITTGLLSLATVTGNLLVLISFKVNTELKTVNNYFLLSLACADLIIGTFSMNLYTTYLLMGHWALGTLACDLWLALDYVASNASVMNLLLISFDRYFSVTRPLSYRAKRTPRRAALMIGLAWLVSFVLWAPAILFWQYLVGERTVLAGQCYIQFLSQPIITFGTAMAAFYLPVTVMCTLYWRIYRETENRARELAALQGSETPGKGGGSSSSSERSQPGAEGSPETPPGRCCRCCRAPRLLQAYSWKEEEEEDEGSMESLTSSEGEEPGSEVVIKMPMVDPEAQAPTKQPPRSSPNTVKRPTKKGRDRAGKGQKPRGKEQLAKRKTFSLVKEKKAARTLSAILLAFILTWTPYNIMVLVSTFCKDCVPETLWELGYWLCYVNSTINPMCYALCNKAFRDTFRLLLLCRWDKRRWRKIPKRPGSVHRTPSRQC
# Summary of the method: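 CHRM1-CHO calcium-flux assay, antagonist mode. Cells were seeded 18 h, dye-loaded 1 h at 37 C and given compound for 5 min at RT, then acetylcholine was added at 50nM. FDSS fluorescence was read 3 min; 15 concentrations, three runs.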
# [14] = target: Muscarinic acetylcholine receptor M1 (Homo sapiens) (UniProt P11229); experiment: Cholinergic receptor muscarinic 1 (CHRM1) small molecule agonists, cell-based qHTS assay (AID 1963589); also: nearly all actives have a fitted effect of over 35% in size
# Summary of the method: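 CHO cells stably expressing human CHRM1, seeded 18 h at 37 C/5% CO2, dye-loaded 1 h at 37 C, then given compound in agonist mode; intracellular calcium fluorescence read kinetically at 1 s intervals. Fifteen concentrations, three independent runs.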
# [15] = cAMP Responsive Elements (CRE) small molecule agonists, cell-based qHTS assay (AID 1963590)
# Summary of the method: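 CRE-bla HEK 293T cells in DMEM with 10% dialyzed FBS, NEAA, pyruvate and 25 mM HEPES were plated 18 h at 37 C/5% CO2, then exposed to compounds in DMSO for 3 h before LiveBLAzer B/G FRET substrate addition.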
# [16] = target: Beta-2 adrenergic receptor (Homo sapiens) (UniProt P07550); experiment: Adrenergic beta2 receptor (ADRB2) small molecule antagonists, cell-based qHTS assay (AID 1963592); also: series mostly up to about 92 µM; nearly all actives have a fitted effect of over 50% in size
# Beta-2 adrenergic receptor (Homo sapiens), sequence (P07550 whole entry, looked up): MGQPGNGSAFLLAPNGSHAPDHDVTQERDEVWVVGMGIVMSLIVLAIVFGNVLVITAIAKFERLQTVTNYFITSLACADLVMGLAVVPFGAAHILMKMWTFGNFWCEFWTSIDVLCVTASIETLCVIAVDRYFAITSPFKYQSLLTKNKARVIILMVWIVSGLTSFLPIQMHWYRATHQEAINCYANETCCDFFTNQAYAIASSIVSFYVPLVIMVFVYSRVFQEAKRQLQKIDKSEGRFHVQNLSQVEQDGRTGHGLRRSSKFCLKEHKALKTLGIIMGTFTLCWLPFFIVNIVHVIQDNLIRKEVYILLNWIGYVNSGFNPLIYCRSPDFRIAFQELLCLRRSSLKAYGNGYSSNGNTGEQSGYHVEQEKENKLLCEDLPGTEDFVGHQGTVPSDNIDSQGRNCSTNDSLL
# Summary of the method: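 Cells (CHO, stable ADRB2 overexpression) incubated 18-20hr at 37C; compounds added from DMSO; agonist mix (1nM isoproterenol, 100uM IBMX, 25uM Ro-20-1724) added; 0.5hr RT; d2-cAMP and anti-cAMP-cryptate added; 1hr RT; 665/615 nm read.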
# [17] = target: D(2) dopamine receptor (Homo sapiens) (UniProt P14416); experiment: Dopamine D2 receptor (DRD2) small molecule agonists, cell-based qHTS assay (AID 1963594); also: nearly all actives have a fitted effect of over 35% in size
# D(2) dopamine receptor (Homo sapiens), sequence (P14416 whole entry, looked up): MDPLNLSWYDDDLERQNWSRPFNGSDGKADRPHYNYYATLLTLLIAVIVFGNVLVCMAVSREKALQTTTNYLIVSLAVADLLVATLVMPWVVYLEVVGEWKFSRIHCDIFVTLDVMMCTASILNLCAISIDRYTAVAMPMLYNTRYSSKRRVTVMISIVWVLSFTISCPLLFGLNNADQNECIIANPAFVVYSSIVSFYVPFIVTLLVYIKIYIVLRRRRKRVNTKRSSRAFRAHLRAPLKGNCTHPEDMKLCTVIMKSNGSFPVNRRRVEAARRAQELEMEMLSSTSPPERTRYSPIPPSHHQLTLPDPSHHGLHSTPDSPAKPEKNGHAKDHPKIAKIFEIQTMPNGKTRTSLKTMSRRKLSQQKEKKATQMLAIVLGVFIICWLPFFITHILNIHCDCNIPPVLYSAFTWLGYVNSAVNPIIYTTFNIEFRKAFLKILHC
# Summary of the method: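 HEK293 cells stably expressing DRD2 were cultured 24 h at 37 C, then given Ro20-1724 (0.1 mM final) and compounds for 10 min at room temperature. NKH477 (200nM) was then added for 30 min. cAMP was read by HTRF.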
# [18] = target: D(2) dopamine receptor (Homo sapiens) (UniProt P14416); experiment: Dopamine D2 receptor (DRD2) small molecule antagonists, cell-based qHTS assay (AID 1963595; active = well fitted inhibition curve with a large enough effect in the signal ratio in the repeat runs, with a control signal flat; the % refers to the signal ratio)
# Summary of the method: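 Stable D2 receptor HEK293 line, 24 h after seeding. Compound preincubated 10 min, then quinpirole (12 nM) with forskolin analogue NKH477 (200 nM), 30 min, room temperature. Detection by time-resolved FRET of cAMP.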
# [19] = cAMP Responsive Elements (CRE) small molecule antagonists, cell-based qHTS assay (AID 1963591; active = well fitted inhibition curve with a large enough effect in the signal ratio in the repeat runs, not every such curve was filed as active; the % refers to the signal ratio)
# Summary of the method: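 CRE-bla HEK293T cells were plated 18 h at 37 °C/5% CO2, pinned with compound in DMSO, then stimulated with NKH477 at 0.25 uM final for 3 h. LiveBLAzer B/G FRET substrate was added and plates incubated 2 h at room temperature.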
# [20] = target: 5-hydroxytryptamine receptor 2A (Homo sapiens) (UniProt P28223); experiment: 5-hydroxytryptamine receptor 2A (HTR2A) small molecule agonists, cell-based qHTS assay (AID 1963587); also: nearly all actives have a fitted effect of over 30% in size
# Summary of the method: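 HTR2A-CHO cells, plated 18 h at 37 C/5% CO2, dye-loaded 1 h at 37 C; compounds in DMSO added by pin tool (agonist mode). Intracellular calcium flux read as kinetic fluorescence on FDSS over 2 min at 1 s intervals.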
Compound,Potency [1],Potency [2],Potency [3],outcome [4],outcome [5],Potency [6],Potency [7],Potency [8],Potency [9],Potency [10],Potency [11],Potency [12],Potency [13],Potency [14],Potency [15],Potency [16],Potency [17],Potency [18],Potency [19],Potency [20]
CCCCCCCCc1ccc(S(=O)(=O)O)cc1,inactive,inactive,inactive,inactive,inactive,inactive,inactive,inactive,inactive,inactive,inactive,inactive,inactive,inactive,inactive,inactive,inactive,inactive,,
Cc1ccc2c(Cl)cc(Cl)c(O)c2n1,inactive,inactive,inactive,inactive,inactive,inactive,inactive,inactive,inactive,inactive,inactive,inactive,inactive,inactive,inactive,inactive,inactive,inactive,inactive,
Cc1ccccc1C(=O)O,inactive,inactive,inactive,inactive,inactive,inactive,inactive,inactive,inactive,inactive,inactive,inactive,,,,,inactive,inactive,inactive,inactive
CCCCCCCCCCCCN1CCOCC1,inactive,inactive,inactive,inactive,inactive,inactive,inactive,inactive,inactive,inactive,inactive,inactive,inactive,,inactive,inactive,inactive,inactive,inactive,
CC/C=C\CC/C=C/C(OCC)OCC,inactive,61.1 µM (active),inactive,inactive,inactive,inactive,inactive,inactive,inactive,inactive,inactive,inactive,inactive,inactive,inactive,inactive,inactive,inactive,,
COc1cc(S(=O)(=O)O)c(C)cc1N=Nc1c(O)ccc2cc(S(=O)(=O)O)ccc12,24.3 µM (active),inactive,inactive,inactive,inactive,inactive,inactive,inactive,inactive,inactive,inactive,inactive,inactive,,inactive,,,,inactive,
NCCOCCOCCN,inactive,inactive,inactive,inactive,inactive,inactive,inactive,inactive,inactive,inactive,inactive,inactive,,,inactive,inactive,inactive,inactive,inactive,inactive
